Compound activity as filed in PubChem BioAssay.
Compounds with a hit are over-represented: about 21% of the library has one in this group of screens.
Shiga toxin inh – blocks Shiga toxin action in Vero cells. Vero cells, Shiga toxin protein synthesis inhibition reporter. AID 2315. inhibition, % at 38.7 µM. actives 9.2% (n = 290,000); in the data active means inhibition mostly above about 28%, no sharp cut-off; inactive means mostly below about 43%
Pf growth 96h – P. falciparum growth inhibition at 96 hours. P. falciparum luciferase reporter growth, 96 h. actives 6.9% (n = 320,000). AID 504834. Potency, µM (series often up to 28.7 µM), hits mostly inhibitors
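P. falciparum expressing integrated firefly luciferase, in erythrocytes at 2% hematocrit, 0.05% parasitemia, incubated with compounds 96 h at 37 C, 5% CO2. Growth inhibition read as loss of luminescence; two-generation exposure targets delayed-death apicoplast inhibitors.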
Cycloheximide cs – affects cycloheximide protein synthesis inhibition readout, counter-screen; cell reporter, cycloheximide protein synthesis inhibition counterscreen; max response, %; actives 12% (n = 300,000); AID 2314; in the data active means max response mostly above about 13%, no sharp cut-off; inactive means mostly below about 14%; further: read at 38.3 µM for the half of the compounds with a filed dose
NS1 function inh – blocks influenza NS1 protein function; Potency, µM (series often up to 46.1 µM); actives 0.4% (n = 270,000); AID 2326; calls by dose curve; further: actives are rising curves; nearly all actives have a fitted effect of over 50% in size
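In this qHTS, NS1 from influenza A is expressed in budding yeast, where it slows growth. Cells are switched from glucose to 2% galactose medium (pH 6.0, -URA), treated with compound, and growth recovery is read at OD600.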
Pf growth 48h – P. falciparum growth inhibition at 48 hours (one generation); actives 5.9% (n = 310,000); P. falciparum luciferase growth in erythrocytes, 48 h; Potency, µM (top dose mostly 28.7 µM), actives largely listed as inhibitors
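Growth was read as firefly luciferase luminescence after a 48 h, 37 C, 5% CO2 exposure of compounds to reporter-bearing P. falciparum cultures (0.1% parasitemia, 2% hematocrit final) in Albumax-supplemented RPMI 1640.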
Hits are given with their value; 0 = inactive; ? = inconclusive; - = not tested or not shown; + = active, no number. Unless noted, the call rests on the fitted dose curve; in most records, active means well fitted inhibition curve with a large enough effect; inconclusive means small, poorly fitted or top-dose-only effect, or another doubt; inactive means no such curve, though single readings can be large or run the other way.

SMILES	Shiga toxin inh	Pf growth 96h	Cycloheximide cs	NS1 function inh	Pf growth 48h
Nn1c(SCc2ccc(F)cc2)nnc1-c1ccccn1	68	0	34	0	0
O=C(O)c1cccnc1SC1CC(=O)N(c2ccccc2)C1=O (stereo unspecified)	0	0	0	0	?
COc1ccc(CNC(=O)COC(=O)CCc2c[nH]c3ccccc23)cc1	0	0	0	-	0
Cc1cc(/C=N/NC(=O)c2ccc(O)cc2)c(C)n1CC(C)C	82	0	48	0	0
O=C(c1cccc(C(=O)N(c2ccccn2)C2CCCCC2)c1)N(c1ccccn1)C1CCCCC1	0	0	0	0	12µM
O=C(CSc1ncn[nH]1)Nc1nc(-c2ccccc2)cs1	0	?	0	0	-
Cc1ccc(C(=O)N/N=C2\CC3CC=CC23)c(C)c1 (stereo unspecified)	132.7	0	62.6	-	0
CCOC(=O)c1c(C)nc2c(C#N)cnn2c1C	0	0	0	0	0
O=C(/C=C/c1cccs1)N1CCc2ccccc21	0	0	27.1	0	0
OCC#CCSc1nnc(-c2ccncc2)o1	0	0.294µM	0	0	0
OC1(c2ccccn2)COc2ccccc2O1 (stereo unspecified)	0	0	23.7	0	0
O=C(CCCN1C(=O)/C(=C\c2cccs2)SC1=S)Nc1cccc(C(=O)O)c1	0	0	0	-	0
Brc1ccc2c(c1)C(OC1CN3CCC1CC3)c1ccccc1CS2 (stereo unspecified)	0	10.4µM	0	0	?
CC(=O)Nc1ccccc1-c1nc2ccccc2nc1OCC(=O)c1ccc2ccccc2c1	0	0	0	0	?
Cc1nnc(SCc2ccccc2)n(N)c1=O	0	0	0	0	0
CCN1C(c2ccccc2)C(C)C(=O)C(C)C1c1ccccc1 (stereo unspecified)	0	9.3µM	0	0	12µM
CSC1=NCCN1C(=O)c1cccs1	0	13.1µM	0	0	-
C[CH2][Hg][S]c1ccccc1C(=O)O	-	1.2µM	-	-	1.9µM
C/C(CC(=O)Nc1ccc(C)c(Cl)c1)=N\NC(=O)c1ccccn1	77	0	51	0	0
CS(=O)(=O)c1ccc2nc(NC(=O)Nc3ccccc3F)sc2c1	73	0	61	0	0
Cc1ccc(NC(C)c2cc(Cl)ccc2O)cc1 (stereo unspecified)	0	0	0	0	-
COc1ccc(Nc2cc(C)c3ccc(O)cc3n2)cc1	51.6	?	45.5	0	0.37µM
CC(=O)CCC(=O)NC1CCCc2c1cnn2-c1ccc(C(C)(C)C)cc1 (stereo unspecified)	0	0	0	0	0
CCOP(=O)(NC12CC3CC(CC(C3)C1)C2)NC12CC3CC(CC(C3)C1)C2	0	2.94µM	0	0	3.7µM
C#CCSc1nnc(-c2ccc(C)cc2)o1	73.2	1.17µM	39.2	0	0
SMILES	Shiga toxin inh	Pf growth 96h	Cycloheximide cs	NS1 function inh	Pf growth 48h
Cc1ccc(CSc2nnc(C)c(=O)n2N)cc1	0	0	12	0	0
Cc1ccc(-n2ncc3c2CC(C)(C)CC3NC(=O)CCn2cncn2)cc1 (stereo unspecified)	0	10.4µM	0	0	0
COc1ccc(S(=O)(=O)N2CCCCC2)cc1NC(=O)C1CC1C (stereo unspecified)	-	0	-	-	0
C/C(=N\NS(=O)(=O)c1ccc([N+](=O)[O-])cc1)c1ccc2c(c1)OCO2	0	5.86µM	0	0	0
COc1cccc(CC(=S)N2CCOCC2)c1	0	0	0	0	0
O=C(c1ccc([N+](=O)[O-])o1)N1CCOCC1	0	3.3µM	0	-	?
CC(C)c1nc2scc(-c3ccc(Cl)cc3)c2c(=O)n1N	73.4	0	37.6	0	0
CCN(c1ccccc1)S(=O)(=O)c1ccc(OC)c(NC(=O)C2=NN(c3ccccc3)C(=O)CC2)c1	-	?	-	-	11.7µM
CCOc1ccc(NC(=O)N(C2CCCCCC2)C2CCN(C(C)=O)CC2)cc1	0	0	0	0	0
Cc1cc(-c2ccc(Cl)s2)n[nH]1	82	0	29	0	0
NNc1nc2c(-c3ccc(Cl)cc3)nnn2c2ccccc12	0	0	0	-	?
CCOc1ccc(Br)cc1CNCc1cccnc1	0	?	0	0	0
CCc1nc2ccccc2[nH]c1=O	0	0	0	0	0
Cc1ccc(NC(=O)Cn2cccc2)c(C)c1	0	13µM	0	0	-
COc1ccc(CCNC(=O)C2CCCN2C(=O)Nc2cccc(C(C)=O)c2)cc1OC (stereo unspecified)	0	0	0	0	0
CC(C)(C)n1ncc2c(=O)n(CC(=O)NCc3ccccc3Cl)cnc21	64	?	32	0	0
Nn1c(Cc2ccccc2F)nnc1SCC(=O)Nc1cccc(S(=O)(=O)NC2=NCCCCC2)c1	0	0	0	-	?
CC(=O)CC(=O)Nc1ccc(Nc2ccccc2)cc1	0	0	0	?	0
Cc1ccc(NC(=O)COC(=O)Cc2csc(-c3ccc(Cl)cc3)n2)cc1C	+	0	23	0	0
Cc1cc(NC(=O)COC(=O)CSc2nc3cc(Cl)ccc3n2Cc2ccccc2)no1	0	0	0	0	0
CCOc1ccc(N=c2cc(-c3ccc(OC)cc3)oc3ccccc23)cc1	0	?	0	0	?
O=C(O)C(c1ccccc1)N1C(=O)/C(=C/c2cccs2)SC1=S (stereo unspecified)	0	0	0	0	?
CC(=O)N/C(=C\c1ccc(Br)s1)C(=O)O	0	0	0	-	0
OC/C(Br)=C(\Br)CO	-	0	-	-	0
Cc1ccc(CNS(=O)(=O)c2ccc3c(c2)CCN3C(=O)CCCC(=O)O)cc1	0	0	0	-	0
SMILES	Shiga toxin inh	Pf growth 96h	Cycloheximide cs	NS1 function inh	Pf growth 48h
COc1ccc(CCN2C(=O)c3[nH]nc(-c4ccccc4O)c3C2c2ccccc2)cc1OC (stereo unspecified)	0	8.3µM	0	0	9.3µM
Cc1c(C(=O)NNc2c(Cl)cccc2Cl)n(C)oc1=O	0	0	0	0	0
CN(Cc1cc2ccccc2[nH]c1=O)S(=O)(=O)c1ccccc1	0	0	19.0	0	0
Cc1c(C=O)c(C=O)c(C)n1Cc1ccccc1	0	5.22µM	0	0	-
COc1ccc(OCC(O)CN2CCC(CN3C(=O)c4cccc5cccc(c45)C3=O)CC2)cc1 (stereo unspecified)	0	0	0	0	8.28µM
COc1cc(/C=N/NC(=O)c2csc3c2CCCC3)ccc1OCCN1CCOCC1	0	?	26	0	0
CCC(C)C(NC(=O)C(Cc1ccc(O)cc1)NC(=O)C(N)C(C)C)C(=O)NC(Cc1cnc[nH]1)C(=O)N1CCCC1C(=O)NC(Cc1ccccc1)C(=O)O (stereo unspecified)	0	-	0	-	-
O=C(Nc1ccccc1F)c1cc(S(=O)(=O)N2CCOCC2)cs1	0	0	0	0	?
Cc1c(Cl)cccc1NC(=O)COC(=O)c1c2c(nc3ccccc13)CCN(Cc1ccccc1)C2	0	2.94µM	0	?	13.1µM
COc1cccc(NC(=O)COC(=O)c2nc3nccc(C)n3n2)c1	0	?	13.0	0	0
C=CCNC(=S)NCC=C	0	0	0	0	0
CCOC(=O)Cn1c(=O)c(-c2ccccc2N)nc2ccccc21	0	0	25.1	0	0
COc1ccc(/C=N/NC(=O)c2ccc(F)cc2)cc1CN1CCc2cc(OC)c(OC)cc2C1C (stereo unspecified)	0	0	0	-	?
Cc1ccc(-c2nc3cnccn3c2Nc2ccc3c(c2)OCCO3)o1	22	0	34	0	0
CC(C)NS(=O)(=O)c1ccc(OCC(=O)Nc2ccc(F)cc2)cc1	0	?	0	-	0
CCn1c(COc2ccc(Cl)cc2)nnc1SCC(=O)Nc1ccc2c(c1)OCO2	0	10µM	0	0	0
Cc1cccc2cc(COC(=O)C(C)(C)C)c(=O)[nH]c12	0	?	0	0	0
CCOC(=O)Cn1c2ccccc2c2nc(C)sc21	0	0	0	-	0
